Data on twelve compounds can be found in PubChem BioAssay (NCI).

Where “and” joins values, the source holds several entries; their conditions need not be identical. Equal entries are not always repeated. The panel holds about 83,000 compounds, 20% with a hit somewhere; the sample as a whole holds those more often.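 Method: cells in 96-well plates; compound added at one concentration; 48 h incubation; percent growth measured; values under 10 scored active.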 Values without a mark were called inactive. Calls of active or inactive are those of the source.

Test systems include SR leukemia; RPMI-8226 leukemia; OVCAR-8 ovarian; OVCAR-5 ovarian; OVCAR-4 ovarian; SK-OV-3 ovarian; IGROV1 ovarian; OVCAR-3 ovarian; HS 578T breast; NCI/ADR-RES ovarian.
Common to all, as to assay: NCI-60 one-dose screen, 48 h (100 = growth as untreated, 0 = no growth, -100 = all killed)
Conditions in all cases: 10 µM unless noted

In the case of `COc1ccc(Cl)cc1Nc1nc(C(F)(F)F)ccc1C(=O)N/N=C/c1ccc(N(C)C)cc1`, the growth in the experiment on SR leukemia is 7.32% (active); in the experiment on RPMI-8226 leukemia it was 108%; with OVCAR-8 ovarian, 99.8%; with OVCAR-5 ovarian, 79.5%; with OVCAR-4 ovarian, 87.1%; in the experiment with SK-OV-3 ovarian it was 11.8%. Also, the growth in the experiment with IGROV1 ovarian was 96.4%; in the experiment with OVCAR-3 ovarian it was 147%; in the experiment with HS 578T breast, 101%; in the experiment with NCI/ADR-RES ovarian it was 90%.
Take `Cn1ccnc1CN1CCSC(C(=O)Nc2ccccc2)C1` (stereo not given): the growth with SR leukemia is 96.8%; with RPMI-8226 leukemia it was 88.5%; in the experiment on OVCAR-8 ovarian, 95.5%; in the experiment on OVCAR-5 ovarian, 83.1%; in the experiment on OVCAR-4 ovarian, 90.7%; with SK-OV-3 ovarian, 98.7%. Besides, the growth in the experiment with IGROV1 ovarian is 94.5%; in the experiment with OVCAR-3 ovarian, 102%; with HS 578T breast it was 95.9%; with NCI/ADR-RES ovarian it was 92.7%.
As for `Cc1c(CC(=O)OCCO)cc(-c2ccc(Cl)cc2)n1-c1ccccc1`, the growth in the experiment on SR leukemia was 91.2%; in the experiment on RPMI-8226 leukemia, 72.1%; with OVCAR-8 ovarian, 92.4%; in the experiment with OVCAR-5 ovarian, 99.6%; in the experiment on OVCAR-4 ovarian, 68.9%; in the experiment on SK-OV-3 ovarian, 110%. Also, the growth with IGROV1 ovarian was 104%; with OVCAR-3 ovarian it was 108%; with HS 578T breast it was 106%; in the experiment on NCI/ADR-RES ovarian, 99.5%.
Regarding `C/C=C(\C)C(=O)N[C@H]1CC[C@]2(C)C3CC[C@@]4(C)C(CC[C@@H]4C(C)N(C)C)C3CCC2[C@H]1OC(C)=O` (stereo not given in full), the growth was 7.3% (active) in the experiment on SR leukemia; -15.3% (active) with RPMI-8226 leukemia; 24.9% in the experiment with OVCAR-8 ovarian; 22% with OVCAR-5 ovarian; -23.3% (active) with OVCAR-4 ovarian; -21.4% (active) with SK-OV-3 ovarian. Further, the growth is 9.32% (active) in the experiment on IGROV1 ovarian, -53.9% (active) with OVCAR-3 ovarian, -39.9% (active) in the experiment with HS 578T breast and 16.5% in the experiment with NCI/ADR-RES ovarian.
Regarding `CCCO/N=C/c1ccccn1`, the growth with SR leukemia is 93.4%; in the experiment with RPMI-8226 leukemia, 101%; in the experiment with OVCAR-8 ovarian, 103% and 107%; with OVCAR-5 ovarian it was 106% and 100%; with OVCAR-4 ovarian, 97.4%; with SK-OV-3 ovarian, 101% and 89.7%. Besides, the growth was 107% and 101% with IGROV1 ovarian; 105% and 113% in the experiment with OVCAR-3 ovarian; 102% and 104% with HS 578T breast; 101% and 99.5% in the experiment with NCI/ADR-RES ovarian.
Turning to `CC(=O)N1N=C(c2ccc(Nc3nc(Nc4ccc(F)cc4)nc(Nc4ccc(Cl)cc4)n3)cc2)CC1c1ccc(N(C)C)cc1` (stereo not given), the growth with SR leukemia was -9.66% (active); with RPMI-8226 leukemia, 55%; in the experiment on OVCAR-8 ovarian, 40.2%; in the experiment with OVCAR-5 ovarian it was 65.9%; with OVCAR-4 ovarian, 47.8%; in the experiment on SK-OV-3 ovarian, 85.1%. The growth in the experiment on IGROV1 ovarian was 60.8%; in the experiment on OVCAR-3 ovarian it was 63.5%; in the experiment with HS 578T breast, 24.6%; in the experiment on NCI/ADR-RES ovarian, 48.3%.
Consider `C=C(CNCCc1ccc(O)cc1)[C@@H]1CC[C@]2(CO)CC[C@]3(C)[C@H](CC[C@@H]4[C@@]5(C)CCC(NCCc6ccc(O)cc6)C(C)(C)[C@@H]5CC[C@]43C)[C@@H]12` (stereo not given in full), for which the growth with SR leukemia is -58.5% (active); in the experiment with RPMI-8226 leukemia, -51.7% (active); in the experiment on OVCAR-8 ovarian, -78.1% (active); in the experiment with OVCAR-5 ovarian, -86.3% (active); with OVCAR-4 ovarian it was -81.7% (active); in the experiment with SK-OV-3 ovarian it was -97.4% (active). The growth in the experiment with IGROV1 ovarian is -78.4% (active); with OVCAR-3 ovarian, -94.2% (active); in the experiment with HS 578T breast, -38.9% (active); in the experiment on NCI/ADR-RES ovarian, -54.5% (active).
In the case of `CCOC(=O)C1=C(C)NC(=O)NC1c1c(Cl)n(-c2ccccc2)c2ccccc12` (stereo not given), the growth in the experiment with SR leukemia is 68.6%; with RPMI-8226 leukemia, 68.4%; in the experiment with OVCAR-8 ovarian it was 85.6%; in the experiment on OVCAR-5 ovarian, 84.7%; in the experiment on OVCAR-4 ovarian, 96%; in the experiment with SK-OV-3 ovarian, 85.9%. Also, the growth in the experiment on IGROV1 ovarian is 66.1%; in the experiment on OVCAR-3 ovarian, 69.2%; with HS 578T breast, 76.1%; in the experiment on NCI/ADR-RES ovarian, 85%.
As for `CC(C)(C)c1cc(C(C)(C)c2ccccc2)cc(Cc2cc(C(C)(C)c3ccccc3)cc(C(C)(C)C)c2O)c1O`, the growth is -21.9% (active) with SR leukemia; 91% in the experiment on RPMI-8226 leukemia; 97.9% in the experiment with OVCAR-8 ovarian; 91.8% with OVCAR-5 ovarian; 90.2% in the experiment on OVCAR-4 ovarian; 105% with SK-OV-3 ovarian. Further, the growth was 96.5% in the experiment on IGROV1 ovarian, 106% in the experiment on OVCAR-3 ovarian, 105% with HS 578T breast and 102% in the experiment with NCI/ADR-RES ovarian.
With `COc1ccc(/C=C/C(=O)c2cc3c(N)c(C(=O)Nc4ccccc4)sc3nc2C)cc1`, the growth in the experiment with SR leukemia is 23.4%; in the experiment with RPMI-8226 leukemia it was -13.3% (active); with OVCAR-8 ovarian it was 3.29% (active); with OVCAR-5 ovarian, 39.3%; in the experiment with OVCAR-4 ovarian it was 49.3%; in the experiment with SK-OV-3 ovarian, 33%. Besides, the growth was 31% in the experiment on IGROV1 ovarian, -16.6% (active) in the experiment with OVCAR-3 ovarian, 14.6% in the experiment on HS 578T breast and 2.9% (active) with NCI/ADR-RES ovarian.
For the compound `O=C(Nc1ncc(Cc2cccc(C(F)(F)F)c2)s1)c1ccc2c(c1)OCCO2`, the growth is 6.85% (active) with SR leukemia; 17.6% with RPMI-8226 leukemia; 23.2% in the experiment with OVCAR-8 ovarian; 37.1% in the experiment on OVCAR-5 ovarian; 37.1% in the experiment with OVCAR-4 ovarian; 35.3% in the experiment on SK-OV-3 ovarian. Besides, the growth in the experiment with IGROV1 ovarian was 23.4%; in the experiment with OVCAR-3 ovarian it was -8.1% (active); in the experiment on HS 578T breast it was 21.4%; in the experiment with NCI/ADR-RES ovarian, 7.71% (active).
As for `COc1cc(/C=C(/c2ccccc2)[N+](=O)[O-])c(OC)c2c1OCO2`, the growth in the experiment with SR leukemia is -18.9% (active); with RPMI-8226 leukemia, -19.7% (active); with OVCAR-8 ovarian, -1.64% (active); in the experiment on OVCAR-5 ovarian, -36.7% (active); in the experiment on OVCAR-4 ovarian it was -25.9% (active); in the experiment on SK-OV-3 ovarian, 63%. In addition, the growth with IGROV1 ovarian was -41.8% (active); with OVCAR-3 ovarian it was -97.4% (active); in the experiment with HS 578T breast, 31%; in the experiment on NCI/ADR-RES ovarian, 10.7%.
